The source of these data is PubChem BioAssay (EPA / NIEHS).

Results filed as inconclusive are left out. Activity calls are given as the source filed them. Rule for the calls, unless noted: active = hit-call score of the fitted dose curve at least 0.9, where 1 is the maximum; inconclusive = response in the unintended direction; inactive = score below 0.9.

Experiment [1] deals with human Peroxisome Proliferator-activated Receptor delta (PPARd), PPARD (gene 5467) (UniProt Q03181). The experiment is described as follows: ATG_PPARd_TRANS: Attagene TRANS-FACTORIAL HepG2 Assay for human Peroxisome Proliferator-activated Receptor delta (PPARd) (AID 2283002). In short, it runs like this: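 Measured quantity: GAL4-UAS reporter transcript induction in HepG2 after 24 h chemical dosing, with NR-Gal4 chimeras supplied by transient transfection. Detection by RT-PCR and capillary electrophoresis; upward fit against DMSO.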
Sequence of human Peroxisome Proliferator-activated Receptor delta (PPARd), PPARD (gene 5467) (Q03181 whole entry, looked up, the tested form may be a part): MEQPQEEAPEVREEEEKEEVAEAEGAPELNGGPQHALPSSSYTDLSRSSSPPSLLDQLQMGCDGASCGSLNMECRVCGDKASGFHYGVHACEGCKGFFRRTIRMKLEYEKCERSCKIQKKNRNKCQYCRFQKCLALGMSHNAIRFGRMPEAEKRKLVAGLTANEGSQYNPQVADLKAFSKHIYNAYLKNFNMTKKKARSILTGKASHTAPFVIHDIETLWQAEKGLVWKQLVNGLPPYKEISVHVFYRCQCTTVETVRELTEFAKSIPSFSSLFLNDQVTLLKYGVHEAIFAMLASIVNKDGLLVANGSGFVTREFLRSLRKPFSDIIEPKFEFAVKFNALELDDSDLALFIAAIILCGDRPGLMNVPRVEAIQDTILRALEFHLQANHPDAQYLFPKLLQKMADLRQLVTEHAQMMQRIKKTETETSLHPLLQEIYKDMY

Experiment [2] deals with Peroxisome proliferator-activated receptor gamma (Homo sapiens) (UniProt P37231). Nature of the experiment: ATG_PPARg_TRANS: Attagene TRANS-FACTORIAL HepG2 Assay for human Peroxisome Proliferator-activated Receptor-gamma (PPARg) (AID 2283007). Put shortly:
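Endpoint reflects upward reporter mRNA change versus DMSO controls. Setup: transiently transfected HepG2, GAL4-UAS reporters driven by chimeric NR-Gal4, 24 h incubation, RT-PCR with capillary electrophoresis read-out.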

Experiment [3] deals with human RAR-related Orphan Receptor gamma (RORg), RORC (gene 6097) (UniProt P51449). The experiment is described as follows: ATG_RORg_TRANS: Attagene TRANS-FACTORIAL HepG2 Assay for human RAR-related Orphan Receptor gamma (RORg) (AID 2283011). Put shortly: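 Activity is scored as increase in GAL4-UAS reporter mRNA over DMSO, detected by fluorescent RT-PCR and capillary electrophoresis in HepG2 cells transiently expressing a RORg-Gal4 chimera, 24 h after dosing.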
Sequence of human RAR-related Orphan Receptor gamma (RORg), RORC (gene 6097) (P51449 whole entry, looked up, the tested form may be a part): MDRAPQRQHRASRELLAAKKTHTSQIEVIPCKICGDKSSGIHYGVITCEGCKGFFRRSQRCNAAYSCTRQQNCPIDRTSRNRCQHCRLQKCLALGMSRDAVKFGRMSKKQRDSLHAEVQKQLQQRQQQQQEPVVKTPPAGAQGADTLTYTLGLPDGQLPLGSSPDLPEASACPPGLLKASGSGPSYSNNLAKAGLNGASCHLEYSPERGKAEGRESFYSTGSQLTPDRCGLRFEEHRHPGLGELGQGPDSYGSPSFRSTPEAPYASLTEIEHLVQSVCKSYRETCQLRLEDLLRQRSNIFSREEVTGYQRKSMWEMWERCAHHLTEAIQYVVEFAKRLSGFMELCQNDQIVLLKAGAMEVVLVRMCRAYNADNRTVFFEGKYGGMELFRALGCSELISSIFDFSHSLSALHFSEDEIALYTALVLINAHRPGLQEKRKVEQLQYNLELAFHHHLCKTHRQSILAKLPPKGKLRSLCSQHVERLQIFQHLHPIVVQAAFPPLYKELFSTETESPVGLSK

Experiment [4] concerns the target Retinoic acid receptor RXR-alpha (Homo sapiens) (UniProt P19793). Nature of the experiment: ATG_RXRa_TRANS: Attagene TRANS-FACTORIAL HepG2 Assay for human Retinoid X Receptor alpha (RXRa) (AID 2283012). In short, it runs like this:
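HepG2 cells transiently transfected with GAL4-UAS reporter units and chimeric RXRa-Gal4 protein, treated 24 h. Reporter mRNA measured by RT-PCR, fluorescent labelling, HpaI digestion and capillary electrophoresis. Induction fitted against DMSO.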

The target of experiment [5] is human Retinoid X Receptor beta (RXRb), RXRB (gene 6257) (UniProt P28702). The experiment is described as follows: ATG_RXRb_TRANS: Attagene TRANS-FACTORIAL HepG2 Assay for human Retinoid X Receptor beta (RXRb) (AID 2283013). In short, it runs like this:
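HepG2 cells were transiently transfected with multiplexed GAL4-UAS reporters and a chimeric RXRb-Gal4 construct, then exposed for 24 h. Reporter mRNA was quantified by RT-PCR, FAM labeling, HpaI digestion and capillary electrophoresis; gain of signal was scored against DMSO.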

The target in experiment [6] is human Thyroid Receptor alpha (THRa1), THRA (gene 7067) (UniProt P10827). Nature of the experiment: ATG_THRa1_TRANS: Attagene TRANS-FACTORIAL HepG2 Assay for human Thyroid Receptor alpha (THRa1) (AID 2283014). In short, it runs like this:
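First, HepG2 cells receive multiple GAL4-UAS reporter units and the chimeric receptor. They are then dosed for 24 h, after which RNA is reverse-transcribed, amplified, labelled, HpaI-cut and sized by capillary electrophoresis; gain relative to DMSO is scored.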

Experiment [7] addresses Nuclear receptor subfamily 1 group I member 2 (Homo sapiens) (UniProt O75469). Nature of the experiment: ATG_PXR_TRANS: Attagene TRANS-FACTORIAL HepG2 Assay for human Pregnane X Receptor (PXR) (AID 2283008). Put shortly: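 HepG2 cells transiently transfected with multiple reporter units, here a PXR-GAL4 chimera driving a GAL4-UAS reporter; 24 h compound exposure. Reporter mRNA measured by RT-PCR, FAM labelling and capillary electrophoresis; gain of signal fitted against DMSO baseline.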

Read-out in experiment [8]: Intercellular Adhesion Molecule 1 (ICAM1), ICAM1 (gene 3383)
Nature of the experiment: BSK_3C_ICAM1: BioMAP Diversity Plus: 3C Assay for Intercellular Adhesion Molecule 1 (ICAM1) Biomarker Activity (AID 2283003; active = hit-call score of the fitted dose curve at least 0.9, where 1 is the maximum; inactive = score below 0.9). Particulars: primary human endothelial cells (HUVEC); actives raise or lower the signal. In short, it runs like this: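 HUVEC primary cells stimulated under 3C conditions; ICAM1 measured by ELISA 24 h after compound dosing. Curves fitted bidirectionally against the DMSO baseline. Overt cytotoxicity checked by SRB staining of parallel cultures.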

A short description of experiment [9]: BSK_3C_Proliferation: Cell Proliferation Assessment in the BioMAP Diversity Plus: 3C Assay (AID 2283006; active = hit-call score of the fitted dose curve at least 0.9, where 1 is the maximum; inactive = score below 0.9;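 for AC50: potency may reflect either rise or fall in cell number versus DMSO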). Particulars: primary human endothelial cells (HUVEC). In short, it runs like this:
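Subconfluent HUVEC (3C system) cultured with chemical; relative cell number read at 48 h by sulforhodamine B total-protein staining (0.1% SRB after 10% TCA fixation, 560 nm). Bidirectional fit relative to DMSO.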

The target of experiment [10] is human RAR-related Orphan Receptor beta (RORb), RORB (gene 6096) (UniProt Q92753). The experiment is described as follows: ATG_RORb_TRANS: Attagene TRANS-FACTORIAL HepG2 Assay for human RAR-related Orphan Receptor beta (RORb) (AID 2283010). Put shortly: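 HepG2 cells transiently transfected with GAL4-UAS reporter units expressing chimeric NR-Gal4 protein; reporter mRNA measured 24 h after dosing by RT-PCR, 6-FAM labelling and capillary electrophoresis. Gain-of-signal fitted relative to DMSO baseline.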
Sequence of human RAR-related Orphan Receptor beta (RORb), RORB (gene 6096) (Q92753 whole entry, looked up, the tested form may be a part): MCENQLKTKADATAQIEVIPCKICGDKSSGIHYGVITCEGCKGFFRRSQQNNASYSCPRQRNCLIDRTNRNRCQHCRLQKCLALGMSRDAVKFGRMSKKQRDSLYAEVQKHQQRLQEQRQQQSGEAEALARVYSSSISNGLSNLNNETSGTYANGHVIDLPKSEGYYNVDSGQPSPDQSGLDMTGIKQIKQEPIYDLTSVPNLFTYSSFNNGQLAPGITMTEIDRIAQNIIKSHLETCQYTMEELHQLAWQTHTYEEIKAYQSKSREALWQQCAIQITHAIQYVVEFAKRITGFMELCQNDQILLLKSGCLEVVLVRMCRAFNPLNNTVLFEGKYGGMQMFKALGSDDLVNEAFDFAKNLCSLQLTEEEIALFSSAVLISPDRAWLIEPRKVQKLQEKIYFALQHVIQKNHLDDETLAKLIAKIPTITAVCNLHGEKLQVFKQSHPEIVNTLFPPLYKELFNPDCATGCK

Read-out in experiment [11]: E-selectin (Homo sapiens) (UniProt P16581)
Nature of the experiment: BSK_3C_Eselectin: BioMAP Diversity Plus: 3C Assay for Eselectin Biomarker Activity (AID 2283015; active = hit-call score of the fitted dose curve at least 0.9, where 1 is the maximum; inactive = score below 0.9;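 note: cell surface E-selectin protein quantified by ELISA 24 h after dosing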). Particulars: primary human endothelial cells (HUVEC); actives raise or lower the signal. Put shortly:
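Human vascular endothelium from umbilical vein is exposed to test chemicals for 24 h. E-selectin levels are read by ELISA and compared with DMSO controls.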

Read-out in experiment [12]: Interleukin-1 alpha (IL1a), IL1A (gene 3552)
Nature of the experiment: BSK_BE3C_IL1a: BioMAP Diversity Plus: BE3C Assay for Interleukin-1 alpha (IL1a) Biomarker Activity (AID 2283016; active = hit-call score of the fitted dose curve at least 0.9, where 1 is the maximum; inactive = score below 0.9). The conditions noted are these: primary human bronchial epithelial cells; actives raise or lower the signal. Put shortly:
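Human primary bronchial epithelial cells, 24 h chemical exposure; IL-1a quantified by ELISA, fitted bidirectionally against DMSO. Cytotoxicity assessed in parallel by SRB total-protein staining at the time of measurement.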

Read-out in experiment [13]: Monocyte Chemoattractant Protein-1 (MCP1), CCL2 (gene 6347)
The experiment is described as follows: BSK_3C_MCP1: BioMAP Diversity Plus: 3C Assay for Monocyte Chemoattractant Protein-1 (MCP1) Biomarker Activity (AID 2283017; active = hit-call score of the fitted dose curve at least 0.9, where 1 is the maximum; inactive = score below 0.9). Particulars: primary human endothelial cells (HUVEC); actives raise or lower the signal. Put shortly: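 Endothelial cells from human umbilical vein are dosed with chemical, cultured 24 h, then assayed for MCP-1 by ELISA; both increases and decreases are modelled against DMSO controls.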

Read-out in experiment [14]: Monocyte Chemoattractant Protein-1 (MCP1), CCL2 (gene 6347)
The experiment is described as follows: BSK_4H_MCP1: BioMAP Diversity Plus: 4H Assay for Monocyte Chemoattractant Protein-1 (MCP1) Biomarker Activity (AID 2283018; active = hit-call score of the fitted dose curve at least 0.9, where 1 is the maximum; inactive = score below 0.9). The conditions noted are these: primary human endothelial cells (HUVEC); actives raise or lower the signal. Put shortly: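 Human umbilical vein endothelial cells (4H system) exposed to chemicals for 24 h in 96-well format. MCP-1 measured by ELISA; bidirectional fitting against DMSO, with SRB total-protein staining in parallel cultures for cytotoxicity.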

Read-out in experiment [15]: Human Leukocyte Antigen - DR isotype (HLADR), HLA-DRA (gene 3122)
Nature of the experiment: BSK_3C_HLADR: BioMAP Diversity Plus: 3C Assay for Human Leukocyte Antigen - DR isotype (HLADR) Biomarker Activity (AID 2283019; active = hit-call score of the fitted dose curve at least 0.9, where 1 is the maximum; inactive = score below 0.9;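 for outcome: ELISA of cell-surface HLA-DR on HUVEC 24 h after dosing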). The conditions noted are these: primary human endothelial cells (HUVEC); actives raise or lower the signal. Put shortly: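 Endothelial cells from human umbilical vein are treated with test chemical; after 24 h, HLA-DR levels are measured by ELISA. Data are fitted in both directions using DMSO as the baseline.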

Read-out in experiment [16]: Interleukin-8 (IL8), CXCL8 (gene 3576)
Nature of the experiment: BSK_3C_IL8: BioMAP Diversity Plus: 3C Assay for Interleukin-8 (IL8) Biomarker Activity (AID 2283020; active = hit-call score of the fitted dose curve at least 0.9, where 1 is the maximum; inactive = score below 0.9). Particulars: primary human endothelial cells (HUVEC); actives raise or lower the signal. In short, it runs like this: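 Primary human umbilical vein endothelial cells were dosed for 24 h. IL-8 was quantified by ELISA and fitted bidirectionally against DMSO. Cytotoxicity was assessed in parallel cultures by SRB staining at 560 nm.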

The target in experiment [17] is human Retinoic Acid Receptor beta (RARb), RARB (gene 5915) (UniProt P10826). Nature of the experiment: ATG_RARb_TRANS: Attagene TRANS-FACTORIAL HepG2 Assay for human Retinoic Acid Receptor beta (AID 2283004). Put shortly: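 HepG2, transient MRTU transfection, NR–Gal4 chimera, 24 h treatment; RT-PCR plus CE fluorescence detection of reporter mRNA; gain of signal vs DMSO.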

Experiment [18] concerns the target human Retinoic Acid Receptor gamma (RARg), RARG (gene 5916) (UniProt P13631). Nature of the experiment: ATG_RARg_TRANS: Attagene TRANS-FACTORIAL HepG2 Assay for human Retinoic Acid Receptor gamma (RARg) (AID 2283009). In short, it runs like this:
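HepG2 transiently transfected with GAL4-UAS reporter units and chimeric NR-Gal4 constructs; 24 h compound exposure. Reporter mRNA quantified by RT-PCR, FAM labeling, HpaI digestion and capillary electrophoresis; gain-of-signal versus DMSO.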

Sequence of human Thyroid Receptor alpha (THRa1), THRA (gene 7067) (P10827 whole entry, looked up, the tested form may be a part): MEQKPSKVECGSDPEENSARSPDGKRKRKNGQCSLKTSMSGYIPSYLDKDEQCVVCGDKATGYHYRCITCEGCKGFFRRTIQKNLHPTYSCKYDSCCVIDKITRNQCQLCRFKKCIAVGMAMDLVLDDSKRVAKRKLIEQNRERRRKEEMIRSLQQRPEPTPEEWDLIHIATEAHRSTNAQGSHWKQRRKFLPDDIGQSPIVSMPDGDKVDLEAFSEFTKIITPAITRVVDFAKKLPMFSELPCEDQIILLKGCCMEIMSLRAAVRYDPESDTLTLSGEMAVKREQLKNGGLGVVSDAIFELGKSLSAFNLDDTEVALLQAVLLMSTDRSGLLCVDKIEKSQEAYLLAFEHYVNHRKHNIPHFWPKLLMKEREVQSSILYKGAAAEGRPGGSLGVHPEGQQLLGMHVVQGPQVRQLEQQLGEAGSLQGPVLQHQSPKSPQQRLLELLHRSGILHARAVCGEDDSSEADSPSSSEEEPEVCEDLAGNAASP
Sequence of human Retinoid X Receptor beta (RXRb), RXRB (gene 6257) (P28702 whole entry, looked up, the tested form may be a part): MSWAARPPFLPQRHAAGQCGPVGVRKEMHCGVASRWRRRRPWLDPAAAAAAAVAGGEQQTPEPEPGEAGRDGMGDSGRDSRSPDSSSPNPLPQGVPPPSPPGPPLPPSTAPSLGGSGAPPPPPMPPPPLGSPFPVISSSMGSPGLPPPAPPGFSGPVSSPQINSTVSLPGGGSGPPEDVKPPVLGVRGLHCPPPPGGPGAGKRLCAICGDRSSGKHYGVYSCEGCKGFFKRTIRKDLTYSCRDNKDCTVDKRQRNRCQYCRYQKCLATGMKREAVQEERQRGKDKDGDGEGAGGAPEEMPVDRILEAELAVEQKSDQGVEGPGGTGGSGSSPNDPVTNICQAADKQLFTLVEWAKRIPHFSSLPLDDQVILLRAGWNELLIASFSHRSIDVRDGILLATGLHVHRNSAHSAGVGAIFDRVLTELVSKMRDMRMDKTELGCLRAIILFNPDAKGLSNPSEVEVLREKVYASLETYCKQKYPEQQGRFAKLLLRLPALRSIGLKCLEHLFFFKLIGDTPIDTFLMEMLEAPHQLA
Sequence of Nuclear receptor subfamily 1 group I member 2 (Homo sapiens) (O75469 whole entry, looked up, the tested form may be a part): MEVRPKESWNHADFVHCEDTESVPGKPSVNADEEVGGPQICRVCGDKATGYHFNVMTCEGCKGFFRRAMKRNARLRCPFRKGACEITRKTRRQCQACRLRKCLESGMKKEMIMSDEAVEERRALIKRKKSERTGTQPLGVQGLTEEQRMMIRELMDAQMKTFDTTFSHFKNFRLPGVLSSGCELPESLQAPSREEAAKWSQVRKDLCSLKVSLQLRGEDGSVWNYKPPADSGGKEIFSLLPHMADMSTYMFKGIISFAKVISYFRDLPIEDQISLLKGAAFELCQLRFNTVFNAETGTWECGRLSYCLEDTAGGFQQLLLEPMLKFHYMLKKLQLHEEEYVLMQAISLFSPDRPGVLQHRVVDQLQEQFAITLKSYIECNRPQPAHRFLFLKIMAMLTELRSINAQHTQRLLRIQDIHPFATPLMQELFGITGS
Sequence of Retinoic acid receptor RXR-alpha (Homo sapiens) (P19793 whole entry, looked up, the tested form may be a part): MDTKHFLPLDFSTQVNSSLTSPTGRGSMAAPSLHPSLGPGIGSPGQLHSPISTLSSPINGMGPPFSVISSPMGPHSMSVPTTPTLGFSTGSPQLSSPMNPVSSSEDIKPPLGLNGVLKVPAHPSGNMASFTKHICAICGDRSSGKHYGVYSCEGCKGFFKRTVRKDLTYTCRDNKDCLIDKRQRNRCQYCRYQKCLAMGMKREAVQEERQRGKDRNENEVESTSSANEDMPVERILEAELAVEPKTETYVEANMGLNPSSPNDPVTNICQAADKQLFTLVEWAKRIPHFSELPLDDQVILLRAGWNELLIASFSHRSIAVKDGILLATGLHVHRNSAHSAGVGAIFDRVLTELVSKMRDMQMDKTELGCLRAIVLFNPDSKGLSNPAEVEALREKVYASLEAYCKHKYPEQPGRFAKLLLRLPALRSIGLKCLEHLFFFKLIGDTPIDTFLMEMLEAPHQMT
Sequence of Peroxisome proliferator-activated receptor gamma (Homo sapiens) (P37231 whole entry, looked up, the tested form may be a part): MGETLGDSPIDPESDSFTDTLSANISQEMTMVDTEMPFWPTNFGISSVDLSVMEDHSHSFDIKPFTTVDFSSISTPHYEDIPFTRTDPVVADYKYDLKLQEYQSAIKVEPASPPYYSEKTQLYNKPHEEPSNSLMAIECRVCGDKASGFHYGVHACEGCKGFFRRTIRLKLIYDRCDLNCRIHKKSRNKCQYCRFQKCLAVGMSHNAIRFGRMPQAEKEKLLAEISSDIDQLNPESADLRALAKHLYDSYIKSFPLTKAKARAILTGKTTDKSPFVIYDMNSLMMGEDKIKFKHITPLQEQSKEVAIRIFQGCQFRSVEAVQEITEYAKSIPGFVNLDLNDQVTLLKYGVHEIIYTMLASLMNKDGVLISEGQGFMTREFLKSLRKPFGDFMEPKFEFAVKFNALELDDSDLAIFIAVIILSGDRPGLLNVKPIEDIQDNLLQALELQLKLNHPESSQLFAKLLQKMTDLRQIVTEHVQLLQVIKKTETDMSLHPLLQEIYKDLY
Sequence of E-selectin (Homo sapiens) (P16581 whole entry, looked up): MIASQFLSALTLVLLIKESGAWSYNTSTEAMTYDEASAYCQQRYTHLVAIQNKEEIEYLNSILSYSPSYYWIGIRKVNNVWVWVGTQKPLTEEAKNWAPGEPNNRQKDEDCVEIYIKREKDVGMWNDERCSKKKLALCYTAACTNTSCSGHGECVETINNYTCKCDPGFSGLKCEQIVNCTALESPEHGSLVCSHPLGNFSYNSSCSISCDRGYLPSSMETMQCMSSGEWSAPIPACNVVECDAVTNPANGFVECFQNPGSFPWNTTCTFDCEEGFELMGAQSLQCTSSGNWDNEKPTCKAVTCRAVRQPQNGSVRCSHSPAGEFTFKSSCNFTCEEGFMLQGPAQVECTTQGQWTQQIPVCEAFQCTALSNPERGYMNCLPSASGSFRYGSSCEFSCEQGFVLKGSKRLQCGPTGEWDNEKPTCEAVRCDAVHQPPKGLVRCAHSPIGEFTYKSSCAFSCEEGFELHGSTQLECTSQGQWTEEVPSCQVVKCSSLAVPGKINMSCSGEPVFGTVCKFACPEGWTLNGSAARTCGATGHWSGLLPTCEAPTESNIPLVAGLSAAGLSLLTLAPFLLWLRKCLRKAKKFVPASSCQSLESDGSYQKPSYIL
Sequence of human Retinoic Acid Receptor gamma (RARg), RARG (gene 5916) (P13631 whole entry, looked up, the tested form may be a part): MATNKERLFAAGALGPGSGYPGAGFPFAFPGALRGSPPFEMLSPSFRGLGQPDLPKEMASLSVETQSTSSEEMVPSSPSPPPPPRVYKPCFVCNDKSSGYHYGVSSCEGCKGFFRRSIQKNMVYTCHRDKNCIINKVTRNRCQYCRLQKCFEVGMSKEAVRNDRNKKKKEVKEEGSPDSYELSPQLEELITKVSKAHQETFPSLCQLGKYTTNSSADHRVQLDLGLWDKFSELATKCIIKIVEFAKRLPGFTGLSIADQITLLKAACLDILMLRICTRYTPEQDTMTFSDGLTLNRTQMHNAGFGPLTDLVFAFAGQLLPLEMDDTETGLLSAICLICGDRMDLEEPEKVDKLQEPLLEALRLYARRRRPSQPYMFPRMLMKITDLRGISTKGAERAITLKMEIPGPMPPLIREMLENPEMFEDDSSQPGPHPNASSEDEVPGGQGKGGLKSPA

Regarding `Nc1ccc(F)c([N+](=O)[O-])c1`, the call in [1], in [2], in experiment [3], in experiment [4], in [5] and in experiment [6] was inactive.
Regarding `CC(C)(C)NC(N)=O`, the outcome in experiment [1], in [7], in [4], in [5] and in [6] was inactive.
Usually AC50 stands for the concentration at which the activity in the assay is half-maximal. `BrC1CCC(Br)C(Br)CCC(Br)C(Br)CCC1Br` (stereo not given): the outcome in experiment [8], in [2], in [10], in [4], in [6] and in experiment [11] was inactive. The outcome in experiment [12] was inactive. The AC50 is 4.72 µM (active) in experiment [9]; 2.86 µM (active) in experiment [7]; 8.67 µM (active) in experiment [5]; 4.64 µM (active) in experiment [13]; 1.58 µM (active) in [14]; 3.33 µM (active) in experiment [15]. In [16], the AC50 is 4.7 µM (active).
For `CC(c1cc2ccccc2s1)N(O)C(N)=O` (stereo not given), the call in experiment [1], in [7], in [4] and in [6] was inactive.
In the case of `CC[Si](OC(C)=O)(OC(C)=O)OC(C)=O`, the outcome in [8], in experiment [9], in experiment [2], in [10], in [3] and in experiment [11] was inactive. Moreover, the result in experiment [12], in [13], in experiment [14], in experiment [15] and in [16] was inactive. Also, in experiment [7], the AC50 was 7.32 µM (active).
On to `CC(=O)Nc1ccccc1O`, for which the result in experiment [8], in experiment [9], in experiment [2], in [7], in experiment [3] and in experiment [4] was inactive. Also, the call in experiment [5], in experiment [11], in experiment [12], in [13], in [14] and in experiment [15] was inactive. For the same compound, the result in [16] was inactive.
`CNC[C@H](O)c1cccc(O)c1`: the outcome in experiment [8], in experiment [17], in experiment [9], in experiment [7], in experiment [18] and in experiment [10] was inactive. Further, the outcome in experiment [6], in experiment [11], in [12], in [13], in experiment [14] and in experiment [15] was inactive. The outcome in [16] was inactive. Also, the AC50 in experiment [5] is 33.9 µM (active).
As for `COC(=O)OC`, the compound was classed as inactive in experiment [1], in [7], in experiment [3], in experiment [4] and in experiment [5].
Turning to `CCCCC(CC)COCCC#N` (stereo not given), the outcome in experiment [8], in [2], in [7], in experiment [3], in [4] and in experiment [11] was inactive. The result in experiment [12], in experiment [14] and in experiment [16] was inactive. Moreover, the AC50 was 20 µM (active) in [9], 51.1 µM (active) in experiment [5], 20 µM (active) in experiment [13] and 20 µM (active) in [15].
With `CC1(C)[C@H]2CC[C@]1(C)[C@H](O)C2`, the compound was called inactive in experiment [1], in [7], in experiment [10] and in [5].
As for `CN(C)c1ccc(O)c2c1C[C@H]1C[C@H]3[C@H](N(C)C)C(=O)C(C(N)=O)=C(O)[C@@]3(O)C(=O)C1=C2O`, the compound was classed as inactive in experiment [1], in experiment [7], in experiment [10], in experiment [4] and in [5].
